Five molecules from PubChem BioAssay (Tox21) can be followed below.

Assay [1] in a line: qHTS assay to identify small molecule agonists of the constitutive androstane receptor (CAR) signaling pathway - cell viability counter screen (AID 1224836). Also: nearly all actives have a fitted effect of over 45% in size. Also: potency is read from the fitted curve at half-maximal effect. Summed up:
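Cells were seeded and incubated 4 hrs. Compounds were added across 15 concentrations together with PK11195 at 0.75 uM final. Plates were incubated 23 hrs at 37 C. CellTiter-Fluor was added and fluorescence measured.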
A general note: In qHTS, concentration-response curves come from the screen itself.

Assay [2] in a line: qHTS assay to identify small molecule antagonists of the constitutive androstane receptor (CAR) signaling pathway - cell viability counter screen (AID 1224837). Also: nearly all actives have a fitted effect of over 45% in size. Also: potency is read from the fitted curve at half-maximal effect. The method in brief:
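Read-out: CellTiter-Fluor fluorescence after 23 hr at 37 C/5% CO2. Cells: HepG2 double-stable for hCAR and CYP2B6-2.2kb. Compounds tested at 15 concentrations in the presence of CITCO, final concentration 50 nM.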

Assay [3] addresses Nuclear receptor subfamily 1 group I member 3 (Homo sapiens) (UniProt Q14994). Kind of assay: qHTS assay to identify small molecule antagonists of the constitutive androstane receptor (CAR) signaling pathway (AID 1224838).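 Also: HepG2 cells stably expressing hCAR with CYP2B6 luciferase reporter stimulated by CITCO; nearly all actives have a fitted effect of over 40% in size.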 Also: potency is read from the fitted curve at half-maximal effect. The method in brief: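 Read-out: ONE-Glo luciferase luminescence after 30 min at room temperature. HepG2-CYP2B6-hCAR double-stable cells, compounds in 15-point titration plus 50 nM CITCO final, 24 h at 37 C/5% CO2.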

For assay [4] the target is unchanged. Kind of assay: qHTS assay to identify small molecule agonists of the constitutive androstane receptor (CAR) signaling pathway (AID 1224839). Also: nearly all actives have a fitted effect of over 15% in size. Also: potency is read from the fitted curve at half-maximal effect.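 As to activation: HepG2 cells stably carrying human CAR and a CYP2B6 luciferase reporter.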 The method in brief:
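Cells were plated and incubated 4 hrs, then dosed with compounds at 15 concentrations. PK11195 was added to 0.75 uM final. After 24 hrs at 37 C, luciferase luminescence was measured.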

Assay [5] can be described thus: qHTS assay to identify small molecule antagonists of the estrogen related receptor signaling pathway with the pleiotropic PPARgamma coactivator (PGC) from Tox21 10K library - cell viability counter screen (AID 1224840; active = well fitted cell-killing curve with a large enough effect in the repeat runs, not every such curve was filed as active; also: nearly all actives have a fitted effect of over 40% in size; also: potency is read from the fitted curve at half-maximal effect). Summed up:
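Fluorescence read-out of CellTiter-Fluor viability reagent, added after cells had been exposed to compound in DMSO for 17.5 h at 37 C; 30 min development at 37 C/5% CO2. Cells: PGC/ERR line, 2,000/well.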

Assay [6] is described as follows: qHTS assay to identify small molecule antagonists of the estrogen related receptor signaling pathway with the pleiotropic PPARgamma coactivator (PGC) from Tox21 10K library (AID 1224841; call rule not given here; also: actives are mostly falling curves and most rising ones were filed inactive; nearly all actives have a fitted effect of over 50% in size; also: potency is read from the fitted curve at half-maximal effect). The method in brief: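 Luminescence read-out (One-Glo luciferase reagent, 30 min at room temperature) from PGC/ERR cells exposed to DMSO-dissolved test compounds for 18 h at 37 C; cells, 2,000 per well, had been preincubated 6 h before compound transfer.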

A short description of assay [7]: qHTS assay to identify small molecule agonists of the estrogen related receptor signaling pathway with the pleiotropic PPARgamma coactivator (PGC) from Tox21 10K library (AID 1224842). Also: nearly all actives have a fitted effect of over 15% in size. The method in brief:
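PGC/ERR reporter cell line, 2,000 cells per well, incubated 6 h at 37 C before 23 nL compound in DMSO was added. After 18 h at 37 C, One-Glo luminescence read following 30 min at room temperature.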

A short description of assay [8]: qHTS assay to identify small molecule agonists of H2AX (AID 1224845; active = well fitted activation curve with a large enough effect in the signal ratio in the repeat runs, not every such curve was filed as active; the % refers to the signal ratio; also: potency is read from the fitted curve at half-maximal effect). Summed up: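 Wild-type CHO-K1 cells, plated overnight, exposed 3hr at 37C to 15 concentrations (0.76% DMSO final). Lysed, then HTRF anti-pH2AX (S139) cryptate and anti-H2AX-d2 antibodies, 24 hr room temperature; 665/620 nm emission read.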
Assay [9] can be described thus: qHTS assay to identify small molecule agonists of H2AX - cell viability counter screen (AID 1224847; calls by dose curve; also: nearly all actives have a fitted effect of over 30% in size; also: potency is read from the fitted curve at half-maximal effect). Summed up: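 Cytotoxicity counter screen in wild-type CHO-K1 cells: a 3 hr compound treatment at 37C across 15 concentrations, followed by CellTiter-Glo luminescence to gauge viable cells.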
Assay [10] can be described thus: qHTS assay to identify small molecule antagonists of the estrogen related receptor (ERR) signaling pathway from Tox21 library (AID 1224848). Also: nearly all actives have a fitted effect of over 50% in size. Also: potency is read from the fitted curve at half-maximal effect. The method in brief:
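Quantitative high-throughput format: ERR reporter cells (2,000/well) pre-incubated 6 h, treated 18 h at 37 C with compounds in DMSO alongside positive and negative controls, then read by ONE-Glo luminescence.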

Assay [11] is described as follows: qHTS assay to identify small molecule agonists of the estrogen related receptor (ERR) signaling pathway from Tox21 library (AID 1224849; calls by dose curve; also: nearly all actives have a fitted effect of over 15% in size). To be noted: ERR reporter cell line, ONE-Glo luciferase, 18 h; at 92.4 µM (top of the series) unless noted. Summed up:
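Luminescence readout (ONE-Glo, 30 min RT) after 18 h compound exposure at 37 C of NTP-supplied ERR reporter cells; cells were plated 6 h before compound addition by pin tool.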

Assay [12] is described as follows: qHTS RealTime-Glo MT Cell Viability Assay in HepG2 cells - 24 hour (AID 1224867). Also: nearly all actives have a fitted effect of over 50% in size. Also: potency is read from the fitted curve at half-maximal effect. Summed up: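 Real-time, nonlytic viability: 600 HepG2 cells/well mixed with NanoLuc enzyme plus prosubstrate; 5 h settle, compound (DMSO) added by pintool; luminescence monitored over 40 h at 37 C.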
The nature of assay [13]: qHTS RealTime-Glo MT Cell Viability Assay in HEK293 cells - 32 hour (AID 1224868). Also: nearly all actives have a fitted effect of over 50% in size. Also: potency is read from the fitted curve at half-maximal effect. Summed up:
(§1)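 Cells + reagent dispensed (600 cells/well, HEK293) → 5 h at 37 C/5% CO2 → 23 nL compound in DMSO pinned → 40 h at 37 C → luminescence read at 0, 8, 16, 24, 32, 40 h.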

The nature of assay [14]: A CellTox Green Cytotoxicity Assay to monitor cytotoxicity in HEK293 cells - 0 hour (AID 1224869). Also: nearly all actives have a fitted effect of over 50% in size. Summed up: (§2)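 Read-out: fluorescence of a cell-impermeant cyanine dye staining DNA of dead cells, proportional to cytotoxicity. HEK293, 600 cells/well with reagent, compound (23 nL DMSO) added after 5 h; reads at 0, 8, 16, 24, 32, 40 h.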
The nature of assay [15]: qHTS RealTime-Glo MT Cell Viability Assay in HepG2 cells - 40 hour (AID 1224870). Also: nearly all actives have a fitted effect of over 50% in size. Also: potency is read from the fitted curve at half-maximal effect. The method in brief: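 HepG2 cells (600/well) mixed with RealTime-Glo MT reagent, settled 5 h at 37 C/5% CO2 before compound addition. Nonlytic NanoLuc luminescence from viable-cell prosubstrate reduction read repeatedly during 40 h treatment at 37 C.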
Assay [16] can be described thus: A CellTox Green Cytotoxicity Assay to monitor cytotoxicity in HEK293 cells - 40 hour (AID 1224871). Also: nearly all actives have a fitted effect of over 45% in size. Also: potency is read from the fitted curve at half-maximal effect. Summed up:
as §2

The nature of assay [17]: qHTS RealTime-Glo MT Cell Viability Assay in HEK293 cells - 16 hour (AID 1224872). Also: nearly all actives have a fitted effect of over 50% in size. Also: potency is read from the fitted curve at half-maximal effect. Summed up: as §1
A short description of assay [18]: qHTS assay to identify small molecule agonists of the hypoxia (HIF-1) signaling pathway - cell viability counter screen (AID 1224844; calls by dose curve; also: nearly all actives have a fitted effect of over 50% in size; also: potency is read from the fitted curve at half-maximal effect). The method in brief:
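CellTiter-Glo luminescence read-out, 30 min RT, taken in the same wells as the beta-lactamase HRE reporter assay; HRE-bla ME-180 cells, 0.5% dialyzed FBS, 17 hr compound treatment at 37C, 5% CO2.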

Assay [19] concerns the target Thyrotropin receptor (Homo sapiens) (UniProt P16473). The assay can be described thus: qHTS assay to identify small molecule agonists of the thyroid stimulating hormone receptor (TSHR) signaling pathway (AID 1224843; calls by dose curve; also: nearly all actives have a fitted effect of over 45% in size). The method in brief:
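Agonist-mode screen: TSHR HEK293 cells received test chemicals for half an hour at room temperature, then HTRF cAMP detection reagents for one hour prior to fluorescence measurement. Each chemical ran as a 15-concentration series, triplicated.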

Assay [20] is described as follows: qHTS assay to identify small molecule agonists of the hypoxia (HIF-1) signaling pathway (AID 1224846; active = well fitted activation curve with a large enough effect in the signal ratio in the repeat runs, not every such curve was filed as active; the % refers to the signal ratio). The method in brief: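 Beta-lactamase FRET read-out (CCF4-AM substrate) from ME-180 cells carrying an HRE-driven bla reporter, after 17 hrs compound exposure at 37C/5% CO2. Cells were seeded at 2,000 per well in 0.5% dialyzed FBS medium and preincubated 5 hrs.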

A number with no mark means an inactive call. Inconclusive results are not listed. The source made the active and inactive calls. Unless noted, calls follow the shape of the dose curve; as a rule, active = well fitted curve in the direction sought with a large enough effect in the repeat runs; inconclusive = weak or mixed curves; inactive = no such curve, though single readings can be large; an effect the other way counts as inactive or inconclusive.
% is scaled to controls: 0 for no effect and ±100 for the full control effect.

Chain of Nuclear receptor subfamily 1 group I member 3 (Homo sapiens) (Q14994 whole entry, looked up): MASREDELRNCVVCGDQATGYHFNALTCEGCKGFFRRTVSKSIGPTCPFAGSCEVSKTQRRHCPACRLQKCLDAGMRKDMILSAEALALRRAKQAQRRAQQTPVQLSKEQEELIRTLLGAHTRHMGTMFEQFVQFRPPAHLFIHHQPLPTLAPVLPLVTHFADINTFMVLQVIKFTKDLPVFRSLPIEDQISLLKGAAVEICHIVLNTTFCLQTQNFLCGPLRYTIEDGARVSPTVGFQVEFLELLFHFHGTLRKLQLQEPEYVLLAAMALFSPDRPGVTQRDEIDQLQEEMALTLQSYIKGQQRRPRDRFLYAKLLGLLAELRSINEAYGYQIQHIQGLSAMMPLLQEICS
Chain of Thyrotropin receptor (Homo sapiens) (P16473 whole entry, looked up): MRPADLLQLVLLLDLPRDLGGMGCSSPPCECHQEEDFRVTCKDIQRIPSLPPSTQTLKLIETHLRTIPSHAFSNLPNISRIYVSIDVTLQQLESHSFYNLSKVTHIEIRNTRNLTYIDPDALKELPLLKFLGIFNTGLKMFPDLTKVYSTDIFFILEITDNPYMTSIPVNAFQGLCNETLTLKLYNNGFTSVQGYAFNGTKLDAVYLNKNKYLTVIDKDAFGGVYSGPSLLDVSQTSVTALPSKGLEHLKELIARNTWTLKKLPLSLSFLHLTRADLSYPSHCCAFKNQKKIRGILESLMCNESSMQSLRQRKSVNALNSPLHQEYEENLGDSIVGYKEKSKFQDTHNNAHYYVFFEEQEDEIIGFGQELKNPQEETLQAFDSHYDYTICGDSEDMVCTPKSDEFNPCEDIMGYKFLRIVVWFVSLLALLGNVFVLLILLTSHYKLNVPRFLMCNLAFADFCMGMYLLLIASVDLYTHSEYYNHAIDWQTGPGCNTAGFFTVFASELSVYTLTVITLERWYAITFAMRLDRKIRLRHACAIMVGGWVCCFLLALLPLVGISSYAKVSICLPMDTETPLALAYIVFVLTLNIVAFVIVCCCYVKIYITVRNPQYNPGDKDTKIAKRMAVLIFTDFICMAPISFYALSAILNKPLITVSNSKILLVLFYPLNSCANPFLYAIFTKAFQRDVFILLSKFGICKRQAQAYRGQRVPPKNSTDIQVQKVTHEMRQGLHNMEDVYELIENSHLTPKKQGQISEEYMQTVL

As for `O=c1[nH]sc2ccccc12`, the Potency in [1] is 54.5 µM (active); in assay [2], 27.3 µM (active); in assay [3], 21.7 µM (active); in assay [5] it was 48.6 µM (active); in assay [6] it was 27.3 µM (active); in [9], 101 µM (active). The Potency in assay [10] was 43.3 µM (active); in assay [12], 21.9 µM (active); in [13], 30.9 µM (active); in assay [15], 21.9 µM (active); in assay [16] it was 54.9 µM (active); in assay [17] it was 38.9 µM (active). The Potency result in [4], in assay [7], in [8] and in [14] was “inactive” each time. The activity change, positive = activation in assay [11] is -73.9%.

`Cc1c(C)c2c(c(C)c1OC(=O)CCC(=O)O)CC[C@@](C)(CCC[C@H](C)CCC[C@H](C)CCCC(C)C)O2`: the Potency entry in assay [1], in [2], in assay [3], in [4], in [5] and in assay [6] was “inactive” in each case. Moreover, the Potency result in assay [7], in [8], in [9], in assay [10], in assay [14] and in [17] was “inactive” in each case. Further, the Potency is 1.4 µM (active) in [18] and 55.6 µM (active) in assay [15]. In [11], the activity change, positive = activation was -23.6%.

As to `CN(C)C(=O)C1(N2CCCCC2)CCN(CC[C@@]2(c3ccc(Cl)c(Cl)c3)CN(C(=O)c3ccccc3)CCO2)CC1`, the Potency in [1] is 50.9 µM (active); in assay [2] it was 50.9 µM (active); in [3], 50.9 µM (active); in [5], 28.6 µM (active); in assay [6] it was 50.9 µM (active); in [18] it was 45.8 µM (active). Besides, the Potency in assay [8] was 47.2 µM (active); in [9], 52.9 µM (active); in [10], 28.6 µM (active); in assay [12], 20.4 µM (active); in assay [13] it was 10.2 µM (active); in [15] it was 18.2 µM (active). The Potency in [16] is 28.9 µM (active); in [17] it was 12.9 µM (active). Also, the Potency result in assay [4], in assay [7] and in assay [14] was “inactive” in each case. Further, the activity change, positive = activation in [11] was -73.9%.

In the case of `O=C(O)c1ccc(Cl)c(Cl)c1`, the Potency entry in assay [1], in [2], in [3], in assay [4], in assay [5] and in [6] was “inactive” each time. For the same molecule, the Potency entry in assay [7], in [19], in assay [18], in assay [8], in [20] and in [9] was “inactive” throughout. Besides, the Potency result in assay [10], in assay [12], in assay [13], in assay [14], in assay [15] and in [16] was “inactive” throughout. In assay [17], the Potency result is “inactive”. The activity change, positive = activation in assay [11] is -1.94%.

Regarding `CCC1OCC(COc2ccc(Oc3ccccc3)cc2)O1` (stereo not given), the Potency entry in assay [1], in assay [2], in assay [3], in assay [5], in assay [6] and in assay [18] was “inactive” each time. Moreover, the Potency result in assay [8], in assay [20], in assay [10], in [12], in assay [14] and in assay [15] was “inactive” throughout. In assay [16], the Potency result was “inactive”. Moreover, in assay [4], the Potency is 21.7 µM (active). In [11], the activity change, positive = activation was -1.58% (active).
